The values that follow come from PubChem BioAssay (EPA / NIEHS).

Records with an inconclusive call do not appear. The source made the active and inactive calls. How the source made its calls: active means hit-call score of the fitted dose curve at least 0.9, where 1 is the maximum; inconclusive means response in the unintended direction; inactive means score below 0.9.

For assay [1], the target named is Peroxisome proliferator-activated receptor gamma (Homo sapiens) (UniProt P37231). Nature of the assay: ATG_hPPARg_XSP1: Attagene TRANS-FACTORIAL Multi-Species (XSP1) HepG2 Assay for human Peroxisome Proliferator-activated Receptor gamma (PPARg) (AID 2283800). On the procedure:
(§1) ATG_XSP1_multi-species_TRANS is a cell-based, multiplexed assay created by modifying the existing Attagene TRANS-FACTORIAL system to include a panel of nuclear receptors from some or all the following species: human (Homo sapiens), mouse (Mus musculus), frog (Xenopus laevis), zebrafish (Danio rerio), chicken (Gallus gallus), and turtle (Chrysemys picta). The ECOTOX-FACTORIAL format uses HepG2, a human liver cell line, with measurements taken at 24 hours after chemical dosing in a 24-well plate. Xsp1 included 3 nM 6-alpha-fluorotestosterone to partially stimulate the androgen receptor.ATG_hPPARg_XSP1 is one of 29 assay components measured or calculated from the ATG_XSP1_multi-species_TRANS assay. It is designed to make measurements of mRNA induction, a form of inducible reporter, as detected with fluorescence intensity signals by Reverse transcription polymerase chain reaction (RT-PCR) and Capillary electrophoresis technology.The assay endpoint ATG_hPPARg_XSP1 was analyzed in the positive analysis fitting direction relative to DMSO as the negative control and baseline of activity. […] Furthermore, this assay endpoint can be referred to as a primary readout, because this assay has produced multiple assay endpoints where this one serves a reporter gene function. […]

The subject of assay [2] is zebrafish Peroxisome Proliferator-activated Receptor gamma (PPARg), gene 557037. The experiment in a line: ATG_zfPPARg_XSP1: Attagene TRANS-FACTORIAL Multi-Species (XSP1) HepG2 Assay for zebrafish Peroxisome Proliferator-activated Receptor gamma (PPARg) (AID 2283801). The method in brief: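 Trans-activation readout of chimeric zebrafish PPARg–GAL4 in transiently transfected human HepG2 cells, 24 h chemical exposure (medium includes 3 nM 6-alpha-fluorotestosterone). Reporter transcripts measured by RT-PCR and capillary electrophoresis, fitted as gain over DMSO.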

Assay [3] addresses Nuclear receptor subfamily 1 group I member 2 (Mus musculus) (UniProt O54915). The experiment in a line: ATG_mPXR_XSP1: Attagene TRANS-FACTORIAL Multi-Species (XSP1) HepG2 Assay for mouse Pregnane X Receptor (PXR) (AID 2283803). An outline of the steps: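 Transiently transfected HepG2 cells expressing a receptor-Gal4 chimera drive a GAL4-UAS reporter; 3 nM 6-alpha-fluorotestosterone included. Reporter mRNA read 24 h post-dose by RT-PCR and capillary electrophoresis; gain of signal relative to DMSO.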

Assay [4] deals with human Thyroid hormone Receptor alpha (TRa), THRA (gene 7067) (UniProt P10827). The experiment in a line: ATG_hTRa_XSP1: Attagene TRANS-FACTORIAL Multi-Species (XSP1) HepG2 Assay for human Thyroid hormone Receptor alpha (TRa) (AID 2283805). An outline of the steps:
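Reporter transcripts from the human TRa-Gal4 TRANS unit quantified by RT-PCR, fluorescent labeling and capillary electrophoresis after 24 hours of chemical exposure in transfected HepG2 cells; medium contains 3 nM 6-alpha-fluorotestosterone. Positive direction fit against DMSO.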

Assay [5] concerns the target zebrafish Thyroid Hormone Receptor alpha (TRa), thraa (gene 30670) (UniProt Q98867). The experiment in a line: ATG_zfTRa_XSP1: Attagene TRANS-FACTORIAL Multi-Species (XSP1) HepG2 Assay for zebrafish Thyroid Hormone Receptor alpha (TRa) (AID 2283807). On the procedure:
as §1, with “receptor.ATG_zfTRa_XSP1” for “receptor.ATG_hPPARg_XSP1”, “ATG_zfTRa_XSP1” for “ATG_hPPARg_XSP1”

In assay [6] the target is human Thyroid hormone Receptor beta (TRb), THRB (gene 7068) (UniProt P10828). Nature of the assay: ATG_hTRb_XSP1: Attagene TRANS-FACTORIAL Multi-Species (XSP1) HepG2 Assay for human Thyroid hormone Receptor beta (TRb) (AID 2283808). An outline of the steps: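 Readout is reporter mRNA induction measured by RT-PCR, fluorescent labelling and capillary electrophoresis, fitted upward relative to DMSO. Transiently transfected human HepG2 cells expressing NR-Gal4 chimeras were dosed for 24 h, medium containing 3 nM 6-alpha-fluorotestosterone.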
Sequence of human Thyroid hormone Receptor beta (TRb), THRB (gene 7068) (P10828 whole entry, looked up, the tested form may be a part): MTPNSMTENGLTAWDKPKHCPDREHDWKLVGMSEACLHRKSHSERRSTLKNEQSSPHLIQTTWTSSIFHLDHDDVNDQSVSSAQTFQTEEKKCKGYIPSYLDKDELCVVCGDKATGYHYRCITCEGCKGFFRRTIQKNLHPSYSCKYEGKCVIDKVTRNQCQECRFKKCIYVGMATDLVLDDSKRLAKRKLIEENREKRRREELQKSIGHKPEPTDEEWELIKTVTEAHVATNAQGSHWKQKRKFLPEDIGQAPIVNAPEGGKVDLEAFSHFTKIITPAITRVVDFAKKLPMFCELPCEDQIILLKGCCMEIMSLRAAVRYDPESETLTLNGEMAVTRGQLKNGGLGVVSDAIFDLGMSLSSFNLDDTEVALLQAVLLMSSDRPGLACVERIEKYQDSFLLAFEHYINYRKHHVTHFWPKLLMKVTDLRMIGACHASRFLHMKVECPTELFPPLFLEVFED

For assay [7], the target named is zebrafish Thyroid Hormone Receptor beta (TRb), thrb (gene 30607) (UniProt Q9PVE4). Nature of the assay: ATG_zfTRb_XSP1: Attagene TRANS-FACTORIAL Multi-Species (XSP1) HepG2 Assay for zebrafish Thyroid Hormone Receptor beta (TRb) (AID 2283809). The method in brief:
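HepG2 cells transiently transfected with multiplexed GAL4-UAS reporter units expressing chimeric zebrafish TRb–Gal4. Dosed 24 h with 3 nM 6-alpha-fluorotestosterone present; reporter mRNA measured by RT-PCR, HpaI digestion and capillary electrophoresis; gain of signal versus DMSO.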

The nature of assay [8]: ATG_XTT_Cytotoxicity_XSP1: Cytotoxicity Assessment in the Attagene TRANS-FACTORIAL Multi-Species (XSP1) HepG2 Assay (AID 2283810). The method in brief: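 XTT viability readout taken at 24 hours post-dosing in HepG2 liver cells co-treated with 3 nM 6-alpha-fluorotestosterone. Signal loss relative to DMSO controls reflects cytotoxicity.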
A short description of assay [9]: ATG_M_06_XSP2: Attagene TRANS-FACTORIAL Multi-Species (XSP2) HepG2 Assay for M06 Transcription Factor (Internal Marker) (AID 2283811).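 Further: hits are increases in signal above the DMSO baseline.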 The protocol:
ATG_XSP2_multi-species_TRANS is a cell-based, multiplexed assay created by modifying the existing Attagene TRANS-FACTORIAL system to include a panel of nuclear receptors from some or all the following species: human (Homo sapiens), mouse (Mus musculus), frog (Xenopus laevis), zebrafish (Danio rerio), chicken (Gallus gallus), and turtle (Chrysemys picta). The ECOTOX-FACTORIAL format uses HepG2, a human liver cell line, with measurements taken at 24 hours after chemical dosing in a 24-well plate. Xsp2 included 3 nM 6-alpha-fluorotestosterone and 1.5 nM norgestrel to stimulate the androgen receptor.ATG_M_06_XSP2 is one of 29 assay components measured or calculated from the ATG_XSP2_multi-species_TRANS assay. It is designed to make measurements of mRNA induction, a form of inducible reporter, as detected with fluorescence intensity signals by Reverse transcription polymerase chain reaction (RT-PCR) and Capillary electrophoresis technology.This assay endpoint, ATG_M_06_XSP2, was analyzed in the positive analysis fitting direction relative to DMSO as the negative control and baseline of activity. Using a type of inducible reporter, measures of mRNA for gain-of-signal activity can be used to understand the background control at the transcription factor-level as they relate to the gene. Furthermore, this assay endpoint can be referred to as a secondary readout, because this assay has produced multiple assay endpoints where this one serves a background control function. To generalize the intended target to other relatable targets, this assay endpoint is annotated to the background measurement intended target family, where the subfamily is internal marker.
Human liver HepG2 cells are transiently transfected with multiple reporter transcription units (MRTUs) in 6-well plates using FuGene 6 reagent (Roche; 3 ml FuGene/1 mg DNA). The MRTU constructs are regulated by a cis-regulating element (promoter). […] A major difference between the CIS and TRANS system is that in CIS activities of endogenous TFs are measured, whereas the TRANS assay evaluates changes in activities of exogenous, chimeric NR-Gal4 proteins. […] At the end of 24 hour incubation, total RNA was isolated using TriZol reagent (Invitrogen). The isolated RNA is then reverse-transcribed using oligo(dT) primer and Mo-MLV reverse transcriptase (Invitrogen) with DNAse I (Ambion) treatment for 30 min. The one-tenth of the produced cDNA was amplified by PCR using Taq DNA polymerase (Invitrogen) and two reporter sequence-specific primers. The PCR products were fluorescently labeled by primer extension with 6-arboxyfluorescein (6-FAM) 5'-labeled reporter sequence-specific primer (2 min at 95 C, 20 s at 68 C and 10 min at 72 C) and these products were digested with 5U of HpaI (New England Biolabs) for 2h at 37 C. The fragments were purified using Qiaquick PCR columns (Qiagen), analyzed on an ABI 3130xL genetic analyzer (Applied Biosystems) with peak positions identified by using a set of X-rhodamine (ROX)-labeled MapMarker1000 molecular weight standards (BioVentures). The raw capillary electrophoresis data was processed using Attagraph software (Attagene).

For assay [10], the system named is turtle Thyroid Hormone Receptor, alpha (TRa), gene 101949057. The experiment in a line: ATG_trTRa_XSP1: Attagene TRANS-FACTORIAL Multi-Species (XSP1) HepG2 Assay for turtle Thyroid Hormone Receptor, alpha (TRa) (AID 2283806). The method in brief:
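After 24 h chemical exposure, reporter transcripts were measured by RT-PCR with fluorescent primer extension, HpaI digestion and capillary electrophoresis. Cells were transiently transfected HepG2 expressing exogenous NR-Gal4 chimeras; medium contained 3 nM 6-alpha-fluorotestosterone; fitted upward relative to DMSO.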

Sequence of human Thyroid hormone Receptor alpha (TRa), THRA (gene 7067) (P10827 whole entry, looked up, the tested form may be a part): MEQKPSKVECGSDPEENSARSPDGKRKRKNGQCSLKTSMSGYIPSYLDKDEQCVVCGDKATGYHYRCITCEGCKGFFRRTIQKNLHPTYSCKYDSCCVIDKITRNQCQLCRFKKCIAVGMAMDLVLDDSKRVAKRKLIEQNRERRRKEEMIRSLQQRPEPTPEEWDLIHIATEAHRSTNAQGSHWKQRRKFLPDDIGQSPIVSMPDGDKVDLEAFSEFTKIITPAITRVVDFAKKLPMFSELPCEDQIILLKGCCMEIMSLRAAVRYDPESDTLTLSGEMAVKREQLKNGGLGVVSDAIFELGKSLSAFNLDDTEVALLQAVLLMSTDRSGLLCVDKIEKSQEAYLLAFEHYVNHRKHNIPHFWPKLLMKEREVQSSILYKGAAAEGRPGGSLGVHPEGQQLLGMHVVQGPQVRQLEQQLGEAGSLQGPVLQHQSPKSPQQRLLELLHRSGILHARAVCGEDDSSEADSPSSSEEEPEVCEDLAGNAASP
Sequence of zebrafish Thyroid Hormone Receptor beta (TRb), thrb (gene 30607) (Q9PVE4 whole entry, looked up, the tested form may be a part): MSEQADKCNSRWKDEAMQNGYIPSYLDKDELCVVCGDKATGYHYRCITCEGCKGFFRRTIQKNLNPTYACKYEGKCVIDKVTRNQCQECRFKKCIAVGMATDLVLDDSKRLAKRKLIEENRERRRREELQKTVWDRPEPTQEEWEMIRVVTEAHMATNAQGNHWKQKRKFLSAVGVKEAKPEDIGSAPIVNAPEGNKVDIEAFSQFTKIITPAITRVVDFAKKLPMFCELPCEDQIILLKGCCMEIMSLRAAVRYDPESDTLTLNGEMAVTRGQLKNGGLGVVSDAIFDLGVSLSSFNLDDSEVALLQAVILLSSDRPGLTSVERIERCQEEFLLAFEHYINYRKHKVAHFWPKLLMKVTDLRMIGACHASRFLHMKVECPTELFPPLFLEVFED
Sequence of zebrafish Thyroid Hormone Receptor alpha (TRa), thraa (gene 30670) (Q98867 whole entry, looked up): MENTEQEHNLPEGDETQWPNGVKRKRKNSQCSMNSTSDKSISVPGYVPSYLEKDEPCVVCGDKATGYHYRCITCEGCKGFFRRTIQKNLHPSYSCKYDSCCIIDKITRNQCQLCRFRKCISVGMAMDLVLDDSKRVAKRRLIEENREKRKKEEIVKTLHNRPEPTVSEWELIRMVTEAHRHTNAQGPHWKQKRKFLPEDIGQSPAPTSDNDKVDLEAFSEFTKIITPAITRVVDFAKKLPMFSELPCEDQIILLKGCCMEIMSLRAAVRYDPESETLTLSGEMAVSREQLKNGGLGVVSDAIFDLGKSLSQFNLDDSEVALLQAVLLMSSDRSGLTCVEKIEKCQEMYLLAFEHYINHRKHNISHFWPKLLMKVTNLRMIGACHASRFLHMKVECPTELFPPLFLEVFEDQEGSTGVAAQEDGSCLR
Sequence of Peroxisome proliferator-activated receptor gamma (Homo sapiens) (P37231 whole entry, looked up): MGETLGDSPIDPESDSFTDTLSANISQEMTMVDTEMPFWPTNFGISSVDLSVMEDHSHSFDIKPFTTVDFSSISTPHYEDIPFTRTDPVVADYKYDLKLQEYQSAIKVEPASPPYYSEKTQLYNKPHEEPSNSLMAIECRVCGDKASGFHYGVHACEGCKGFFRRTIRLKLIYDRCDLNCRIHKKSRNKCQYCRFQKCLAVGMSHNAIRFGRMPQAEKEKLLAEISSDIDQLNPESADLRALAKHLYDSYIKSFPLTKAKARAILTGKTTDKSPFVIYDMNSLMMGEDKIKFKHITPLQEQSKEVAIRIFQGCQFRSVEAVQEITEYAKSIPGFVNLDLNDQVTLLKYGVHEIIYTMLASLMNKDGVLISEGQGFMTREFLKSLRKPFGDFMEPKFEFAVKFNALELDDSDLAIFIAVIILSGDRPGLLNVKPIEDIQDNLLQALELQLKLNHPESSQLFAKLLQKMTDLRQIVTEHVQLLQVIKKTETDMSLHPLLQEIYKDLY
Sequence of Nuclear receptor subfamily 1 group I member 2 (Mus musculus) (O54915 whole entry, looked up, the tested form may be a part): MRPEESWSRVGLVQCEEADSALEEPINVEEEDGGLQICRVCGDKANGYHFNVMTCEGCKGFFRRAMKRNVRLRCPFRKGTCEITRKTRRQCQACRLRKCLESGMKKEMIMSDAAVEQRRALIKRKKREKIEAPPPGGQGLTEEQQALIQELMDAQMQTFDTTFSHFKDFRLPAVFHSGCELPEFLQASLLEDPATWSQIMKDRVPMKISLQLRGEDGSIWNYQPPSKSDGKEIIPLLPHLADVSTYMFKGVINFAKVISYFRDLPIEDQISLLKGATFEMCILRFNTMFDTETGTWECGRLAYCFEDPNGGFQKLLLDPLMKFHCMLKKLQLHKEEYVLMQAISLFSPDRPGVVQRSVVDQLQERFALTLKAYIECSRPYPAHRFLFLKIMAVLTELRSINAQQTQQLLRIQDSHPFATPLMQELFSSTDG

For the molecule `CC/C(=C(\c1ccccc1)c1ccc(OCCN(C)C)cc1)c1ccccc1`, the outcome in [1], in assay [2], in [3], in [4], in assay [5] and in assay [6] was inactive. The outcome in [7] and in assay [9] was inactive. For the same molecule, the AC50 (usually the concentration at which the activity in the assay is half-maximal) in [8] was 26.1 µM (active).

For the molecule `C#C[C@]1(O)CC[C@H]2[C@@H]3CCc4cc(O)ccc4[C@H]3CC[C@@]21C`, the result in assay [1], in assay [4], in [10], in assay [5], in [6] and in [7] was inactive. Besides, the call in [8] and in assay [9] was inactive.

As for `CCCCCC(=O)O[C@]1(C(C)=O)CC[C@H]2[C@@H]3CCC4=CC(=O)CC[C@]4(C)[C@H]3CC[C@@]21C`, the molecule was called inactive in assay [9].

`CCCCCCCCOC(=O)c1ccc(O)cc1`: the outcome in assay [9] was inactive.

Consider `CC(C)(C)c1ccc(S)cc1`, for which the molecule was called inactive in [9].
